# This is a sample that favours compounds with a hit; in the whole collection about 3.1% have one here.
# CF NFkB inh = cystic fibrosis NF-kB activation inhibition | KKLEB NF-kB-GFP reporter, PAF-induced, GFP fluorescence overnight | inhibition, % at 5 µM | hit rate 0.86% among 360,000;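 active = at least 50% inhibition at 5 µM, scaled per plate between neutral and stimulator controls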;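 note: PAF is a Pseudomonas aeruginosa culture filtrate used as stimulus; plate controls were PAF-stimulated DMSO wells for no effect and unstimulated DMSO wells for full effect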
# PPC-1+TRAIL kill = compounds killing PPC-1 cancer cells with TRAIL present (potentiator screen, no TRAIL-free arm); PPC-1 cells + TRAIL, ATPLite viability luminescence; hit rate 0.41% among 220,000; cell killing (% activity), % at 4 µM or 5 µM;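 active = cell killing above 50% in the first pass at 4 µM, then a duplicate retest at 5 µM averaging 50% or more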;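 note: plate controls were cells with TRAIL plus DMSO for no effect and medium-only wells lacking cells for full effect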
# KKLEB tox = reduces viability of KKLEB cystic fibrosis airway cells; AID 602141; KKLEB CF airway cells viability, ATPlite luminescence, overnight; hits give low values; cells stimulated with P. aeruginosa culture filtrate; hit rate 0.36% among 360,000; activity change (cytotoxicity), % at 5 µM;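 active = corrected activity change at or below -50% at 5 µM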
# TRAIL sens C8 = caspase-8 TRAIL sensitization; NB7+C8 cells + TRAIL, ATPlite viability luminescence; inhibition (viability loss, TRAIL sensitization), % at 10 µM; hit rate 1% among 360,000; AID 624354;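 active = compounds causing at least 50% loss of cell viability in the single-dose screen, relative to plate controls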
# HIF-2a inh = blocks HIF-2a reporter activity; 786-0 RCC cells HIF-2a reporter, luciferase luminescence, overnight; inhibition, % at 18.8 µM; hit rate 0.72% among 360,000;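 active = inhibition of the luminescence signal of 40% or more relative to plate controls, in a single-dose primary screen at 18.75 µM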
# Peg3 prom inh = reduces Peg3 promoter-driven luciferase expression in HeLa | AID 588405 | hit rate 1.7% among 360,000 | HeLa PEG-Prom luciferase reporter, luminescence, overnight | inhibition, % at 20 µM;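 active = inhibition of at least 50% at 20 µM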
# Active calls of the source: *; · = no result given.
SMILES,CF NFkB inh,PPC-1+TRAIL kill,KKLEB tox,TRAIL sens C8,HIF-2a inh,Peg3 prom inh
COc1ccccc1-c1noc2c1C(=O)N(Cc1cn(-c3ccccc3OC)nn1)CC2,·,·,·,-10,10,·
Cc1ccc(Cl)cc1NC(=O)COC(=O)CSc1ccccc1,17,·,-5,-13,1,15
Cc1cc(-c2ccccc2)nc2cc(C(=O)N(Cc3ccccc3)Cc3ccccc3)nn12,32,-5,-15,13,15,58*
Cc1cc(S(=O)(=O)Nc2ccc(C(=O)NCc3cccnc3)cc2)ccc1F,6,·,-2,7,20,9
O=C(N/N=C/c1ccc(O)c(O)c1)N/N=C/c1ccc(O)c(O)c1,-1,·,-16,55*,7,-12
COc1ccc(CC2=CC(=O)c3ccccc3C2=O)cc1,52*,·,12,3,22,47
COC(=O)C[C@H]1CC[C@H](NC(=O)c2cccc(F)c2)[C@@H](CO)O1,·,·,·,-6,-14,·
Cc1csc(=O)n1CCC(=O)N(C)Cc1c(F)cccc1Cl,15,·,3,-1,-17,11
O=C(Cn1c2ccccc2c(=O)c2ccccc21)N/N=C/c1ccc(N2CCCC2)c([N+](=O)[O-])c1,-9,20,-1,23,1,91*
COc1ccc2c(c1OC)CN(C)CCc1cc3c(cc1C(O)C2)OCO3 (stereo not drawn),3,10,-3,10,7,-3
CCS(=O)(=O)c1ccc(N=Nc2ccc(O)c3ncccc23)c(OC)c1,45,-11,-27,70*,12,48
COc1ccc(Br)cc1S(=O)(=O)N1CCN=C1c1ccccc1,4,·,2,11,19,26
COc1ccc(NS(=O)(=O)c2cc(NC(=O)/C=C/c3cccs3)ccc2N2CCOCC2)cc1,-19,-8,-9,9,16,50*
COc1ccc(OC)c(C(=O)C(=O)c2cc(OC)ccc2OC)c1,-3,·,-22,4,16,13
Cc1ccc(C(=O)c2c(C)oc3c2C(=O)C(=O)c2ccccc2-3)cc1,78*,17,-16,97*,29,101*
Cn1nnnc1Sc1c(Cl)cccc1[N+](=O)[O-],18,10,9,4,17,-2
CN(C)CCCN(C(=O)c1ccc(S(=O)(=O)N2CCc3ccccc32)cc1)c1nc2ccc(F)cc2s1,15,·,0,0,0,11
COc1ccc(-c2cn3ccccc3n2)cc1OC,-13,31,-4,60*,-182,-244
C[C@@]12C(=O)Nc3ccc(F)cc3C(=O)N1[C@H]1c3cc(Br)ccc3OC[C@@H]1[C@@H]2c1ccccc1,28,·,-8,30,17,40
C=CC[n+]1c(-c2ccc(C)cc2)csc1Nc1ccc(NC(C)=O)cc1,-13,-4,2,7,90*,20
CCOC(=O)[C@]12CCCC=C1N(Cc1ccc3c(c1)OCO3)C(=O)[C@H](CC(=O)N1CCCC1)C2,·,·,·,-13,6,·
CCSCCOC(=O)C1=C(C)N(C)C(=O)NC1c1ccc2c(c1)OCO2 (stereo not drawn),-12,·,-1,-9,17,21
C[C@H](O)[C@@H]1C(=O)N2CCc3c([nH]c4ccccc34)[C@@H]2C[C@@H]1N(C)S(=O)(=O)c1ccccc1,-5,·,-3,41,-58,-17
Cc1[nH][nH]c(=O)c1C(c1c(C)[nH][nH]c1=O)c1cn(Cc2ccc(Cl)c(Cl)c2)c2ccccc12,30,14,-15,-3,-14,45
CC(C)(C)OC(=O)C[C@@H]1C/C=C\C[C@@H](CC(=O)N[C@H](CO)Cc2ccccc2)C(=O)N2CCC[C@H]2COC1=O,-4,·,-5,-11,9,25
SMILES,CF NFkB inh,PPC-1+TRAIL kill,KKLEB tox,TRAIL sens C8,HIF-2a inh,Peg3 prom inh
C[C@@H]1CCCCO[C@H](CN(C)C(=O)Nc2ccc(F)cc2)[C@@H](C)CN([C@H](C)CO)C(=O)c2cc(N(C)C)ccc2O1,-8,·,7,5,7,1
Cc1ncc2c(n1)NC(=O)NC2,16,·,-5,-18,11,15
CCOC(=O)C1=C(C)N=c2s/c(=C\c3ccc(O)c([N+](=O)[O-])c3)c(=O)n2C1c1ccccc1OC (stereo not drawn),45,·,-6,-2,19,53*
CC(C)Cn1c(/C=C/c2ccccc2)nc2ccccc21,-6,4,0,46,-269,-207
Cc1ccc(/C(N)=N/OC(=O)c2cccc(F)c2)cc1,-18,28,11,85*,-217,-268
CCc1c(C)c(C#N)c2nc3ccccc3n2c1Cl,·,60*,·,·,·,·
COc1ccc(CN2C(=O)c3ccccc3C2c2nnnn2-c2ccc3c(c2)OCCO3)cc1OC (stereo not drawn),·,·,·,-9,-1,·
CC1(CCC(=O)O)C(=O)CCC2C1CCC1(C)C2CCC1(C)O (stereo not drawn),-7,·,10,-16,6,3
CC1(C)CC(=O)C=C(c2ccccc2-c2ccc3cc[nH]c3c2)C1=O,-18,·,6,-18,-4,12
Cn1nc(C(F)(F)F)c(-c2ccc(Br)cc2)c1NC(=O)Nc1ccc(F)cc1F,31,13,-13,9,7,51*
CCCCCOc1ccc(Br)cc1CSC(=N)N,25,3,-6,1,16,104*
C#CCSc1nnc(-c2sc(-c3ccccc3)nc2C)n1C,-11,-4,4,80*,-72,-30
Oc1ccc(N=Nc2cccc(C(F)(F)F)c2)cc1C=Nc1ccc(N2CCOCC2)cc1,78*,8,-9,22,-37,-6
COC(=O)c1ccccc1S(=O)(=O)N1CCC(C(=O)OC(C)C(=O)N(C)Cc2ccccc2)CC1 (stereo not drawn),5,·,4,-27,10,24
CCc1nc2ccc(C(=O)Nc3cc(-c4ccccc4)ccc3OC)cn2c1N(C)Cc1nccs1,45,·,-35,26,-10,67*
Cc1ccc([N+](=O)[O-])cc1N(CC(=O)NC1CCCC1)S(C)(=O)=O,9,9,7,-2,10,7
O=C(CCCN1C(=O)/C(=C/c2ccccc2Cl)SC1=S)Nc1ccccn1,12,6,-7,15,79*,16
OC(CNC1CCCCC1)CON=C1CCSc2c(Cl)cccc21 (stereo not drawn),32,·,-22,3,-14,96*
CCCCN=C1NN=C(c2ccc3c(c2)OCCO3)CS1,-2,30,-1,63*,-59,-95
COCCNC(=O)C1(C)CCCN(C(=O)Cc2ccc3ccccc3c2)C1 (stereo not drawn),3,·,7,-5,-8,-3
CCCC(=O)NC(c1ccco1)c1cc(Cl)c2cccnc2c1O (stereo not drawn),-25,-9,4,10,20,69*
COC(=O)/C=C/S(=O)(=O)c1ccc(NC(C)=O)cc1,91*,-2,-22,-2,13,105*
COc1ccc(N=C2NN=C(c3ccc4c(c3)OCCO4)CS2)cc1,1,3,-8,-6,-140,-225
CN1CCC(N(C)C(=O)/C(C#N)=C/c2ccc(OC(F)F)cc2)CC1,22,8,-1,-3,14,-3
Cc1ccc(Nc2nc(C)cc(C)c2C#N)c(C)c1,1,·,10,-28,12,20

# Compound activity from PubChem BioAssay.
